Records with an inconclusive call do not appear. Calls of active or inactive are those of the source. Unless noted, calls come from the whole dose curve.
Legend:
[1] = qHTS assay to identify small molecule antagonists of the vitamin D receptor (VDR) signaling pathway - cell viability counter screen (AID 743225; active = well fitted curve in the direction sought with a large enough effect in the repeat runs; an effect the other way counts as inactive or inconclusive; note: nearly all actives have a fitted effect of over 50% in size)
How it was run: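 Same-well multiplex: following 16 h treatment of HEK 293T cells carrying a UAS-driven beta-lactamase reporter with compound and agonist (3 nM final), and a 2 h FRET substrate step, CellTiter-Glo was added and luminescence read after 30 min.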

[2] = qHTS assay to identify small molecule agonists of the NFkB signaling pathway - cell viability counter screen (AID 1159515); note: series mostly up to about 61 µM; nearly all actives have a fitted effect of over 55% in size
How it was run: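 Using the same wells as the NFkB reporter read, ME-180 NFkB-bla cells given compounds for 5 hr were assessed for viability via CellTiter-Glo, with luminescence taken after a 30 min room-temperature incubation.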

[3] = qHTS assay to identify small molecule agonists of the endoplasmic reticulum stress response signaling pathway (AID 1159516; active = well fitted activation curve with a large enough effect in the signal ratio in the repeat runs, not every such curve was filed as active; the % refers to the signal ratio)
How it was run: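 An ESRE-bla HeLa cell assay: compounds were pin-transferred from DMSO onto overnight-plated cells and left 5 hr at 37 C. Substrate was then loaded for 2 hr at room temperature before reading fluorescence at 460 nm and 530 nm.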

[4] = qHTS assay to identify small molecule agonists of the endoplasmic reticulum stress response signaling pathway - cell viability counter screen (AID 1159517);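 note: HeLa cells carrying an ER stress response element beta-lactamase reporter; series mostly up to about 61 µM; nearly all actives have a fitted effect of over 50% in size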
How it was run: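 Cells, HeLa ESRE-bla; density, 1,500/well; dosing, 5 hr at 37 C, 5% CO2; readout, CellTiter-Glo luminescence after 30 min RT.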

[5] = qHTS assay to identify small molecule antagonists of the retinoid-related orphan receptor gamma (ROR-gamma) signaling pathway - cell viability counter screen (AID 1159520; active = well fitted curve in the direction sought with a large enough effect in the repeat runs; an effect the other way counts as inactive or inconclusive; note: nearly all actives have a fitted effect of over 50% in size)
How it was run: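 Cytotoxicity was read from cellular ATP (CellTiter-Glo luminescence) after 16 hr at 37 C with 1 uM doxycycline induction. The inducer was added 2 hr after compound transfer to Tet-on ROR gamma CHO cells.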

[6] = qHTS assay to identify small molecule agonists of the AP-1 signaling pathway - cell viability counter screen (AID 1159525); note: nearly all actives have a fitted effect of over 55% in size
How it was run: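 Luminescent ATP readout (Cell Titer Glo, 30 min RT), normalised to DMSO and tetra n-octyl ammonium bromide controls. Cells were ME-180 AP-1-bla in 0.5% dialyzed FBS Opti-MEM, with a 5 h, 37 °C compound exposure.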

[7] = qHTS assay to identify small molecule agonists of the AP-1 signaling pathway (AID 1159526); note: potency is the fitted concentration of half-maximal effect
[8] = biological target: Retinoic acid receptor RXR-alpha (Homo sapiens) (UniProt P19793); experiment: qHTS assay to identify small molecule agonists of the RXR signaling pathway (AID 1159527); note: nearly all actives have a fitted effect of over 35% in size
How it was run: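 Compounds in DMSO were added to RXR-alpha-UAS-bla HEK 293T cells kept in 2% charcoal-stripped serum, and incubated 16 hr at 37 C with 5% CO2. Reporter signal came from a 2 hr B/G FRET substrate step.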

[9] = qHTS assay to identify small molecule agonists of the RXR signaling pathway - cell viability counter screen (AID 1159529; active = well fitted curve in the direction sought with a large enough effect in the repeat runs; an effect the other way counts as inactive or inconclusive; note: series mostly up to about 77 µM; nearly all actives have a fitted effect of over 50% in size)
How it was run: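 Counter screen: CellTiter-Glo luminescence. Cells: RXR-alpha-UAS-bla HEK 293T. Medium: 2% charcoal-stripped FBS. Treatment: 16 h, 37 C. Reagent incubation: 30 min, RT.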

[10] = biological target: Nuclear receptor ROR-gamma (Homo sapiens) (UniProt P51449); experiment: qHTS assay to identify small molecule antagonists of the retinoid-related orphan receptor gamma (ROR-gamma) signaling pathway (AID 1159521; active = well fitted curve in the direction sought with a large enough effect in the repeat runs; an effect the other way counts as inactive or inconclusive)
How it was run: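 Inducible-expression reporter assay: doxycycline (1 uM final) switched on RORγ in CHO cells bearing a ROR response element-luciferase construct, with test compounds present from 2 h beforehand. Decreased luminescence after 16 h defined antagonist activity.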

Measured: Potency

Retinoic acid receptor RXR-alpha (Homo sapiens), sequence (P19793 whole entry, looked up): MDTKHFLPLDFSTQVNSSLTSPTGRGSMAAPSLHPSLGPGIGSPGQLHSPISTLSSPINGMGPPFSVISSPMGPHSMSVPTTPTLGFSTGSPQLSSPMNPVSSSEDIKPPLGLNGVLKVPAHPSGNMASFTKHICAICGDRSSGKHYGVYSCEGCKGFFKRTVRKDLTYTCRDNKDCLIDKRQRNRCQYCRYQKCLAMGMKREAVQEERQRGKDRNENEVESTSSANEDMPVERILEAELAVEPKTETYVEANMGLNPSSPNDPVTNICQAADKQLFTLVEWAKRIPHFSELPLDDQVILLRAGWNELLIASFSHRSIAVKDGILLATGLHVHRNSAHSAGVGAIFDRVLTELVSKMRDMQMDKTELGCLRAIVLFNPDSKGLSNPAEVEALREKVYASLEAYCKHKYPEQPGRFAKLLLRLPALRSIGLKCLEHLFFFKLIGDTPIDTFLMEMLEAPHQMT

CC(=O)Nc1ccc(S(=O)(=O)Nc2cc(C)on2)cc1
inactive: [1] | [2] | [3] | [4] | [5] | [6] | [7] | [8] | [9]

C=CC(C)(CCC=C(C)C)OC(=O)C(C)C (stereo not given)
inactive: [2] | [3] | [4] | [5] | [6] | [7] | [9]

CCCC[O][Al]([O]CCCC)[O]CCCC
inactive: [1] | [2] | [3] | [4] | [5] | [6] | [7] | [9]

O=C(O)P(=O)(O)O
inactive: [1] | [2] | [3] | [4] | [5] | [10] | [6] | [7] | [9]

CC1(C)C(=O)C(C)(C)C1=O
inactive: [1] | [2] | [3] | [4] | [5] | [6] | [7] | [8] | [9]

O=C(c1ccccc1)c1cccc(O)c1
inactive: [1] | [2] | [3] | [5] | [10] | [6] | [7] | [8] | [9]

CC[N+](C)(CC)CC
inactive: [1] | [2] | [3] | [5] | [10] | [6] | [7] | [8] | [9]

CCCCC(O)/C=C(C)/C=C/C=C/C(=O)N1CCCC1=O (stereo not given)
inactive: [1] | [2] | [3] | [5] | [10] | [6] | [7] | [8] | [9]

Cc1cc(O)c(Cl)cc1C
inactive: [1] | [2] | [3] | [5] | [10] | [6] | [7] | [8] | [9]

O=C(O)CCCCCCCCCC(=O)O
inactive: [1] | [2] | [3] | [5] | [10] | [6] | [7] | [8] | [9]

N#Cc1ccccc1C#N
inactive: [1] | [2] | [3] | [5] | [10] | [6] | [7] | [9]

CSC(=O)c1cccc2nnsc12
inactive: [1] | [2] | [3] | [5] | [6] | [7] | [8] | [9]

CCCCCCCCCCCBr
inactive: [1] | [2] | [3] | [5] | [6] | [7] | [8] | [9]

CCCCCCCCCCCCCCBr
inactive: [1] | [2] | [3] | [4] | [5] | [6] | [7] | [9]

C=CCON/C(CCC)=C1\C(=O)CC(C)(C)C(C(=O)OC)=C1O
inactive: [1] | [2] | [3] | [5] | [10] | [6] | [7] | [8] | [9]

CCCC(=O)C(CC)Sc1ccoc1C (stereo not given)
inactive: [1] | [2] | [3] | [5] | [10] | [6] | [7] | [8] | [9]

CCCC(=O)CC
inactive: [2] | [3] | [5] | [10] | [6] | [7] | [8] | [9]

Cc1ccc2ccccc2n1
inactive: [2] | [3] | [5] | [10] | [6] | [7] | [8] | [9]

COc1cc(S(N)(=O)=O)cc(C(=O)O)c1OC
inactive: [1] | [2] | [3] | [5] | [10] | [6] | [7] | [8] | [9]

CC1(C)S[C@@H]2[C@H](NC(=O)Cc3ccccc3)C(=O)N2[C@H]1C(=O)O (tested in a mixture with another compound)
inactive: [1] | [2] | [3] | [5] | [10] | [6] | [7] | [8] | [9]

CC(CC(=O)Cl)CC(C)(C)C (stereo not given)
inactive: [1] | [2] | [3] | [5] | [10] | [6] | [7] | [9]

CCCCCC(=O)CC
inactive: [1] | [2] | [3] | [5] | [10] | [6] | [7] | [8] | [9]

CCCCCCCCCCCCCCCC/C=C/C1CC(=O)OC1=O (stereo not given)
inactive: [1] | [2] | [3] | [5] | [10] | [6] | [8] | [9]
active: [7] 16.9 µM

CCCCCCCCCCCC(C)=O
inactive: [1] | [2] | [3] | [4] | [5] | [6] | [7] | [9]

CCCCOCCCC
inactive: [1] | [2] | [3] | [5] | [10] | [6] | [7] | [9]

NS(=O)(=O)c1cc2c(cc1C(F)(F)F)NCNS2(=O)=O
inactive: [2] | [4] | [5] | [10] | [6] | [7] | [8] | [9]

CCc1ccc(CC)cc1
inactive: [1] | [2] | [3] | [5] | [10] | [6] | [7] | [8] | [9]
